Measurements published in PubChem BioAssay AID1159580 (chemical genetic matrix, 2015).
Values joined by “and” are separate entries in the source; they are usually repeats but may differ in a detail not shown here. Equal entries are not always repeated. Out of some 5,500 compounds screened, about 2,000 (36%) were called active. Inconclusive results (about 18%) are left out. Cut-off read from the data, not from the text of the source: active = normalized growth mostly below about 0.91 (no sharp cut-off); inconclusive = no clear call, values can overlap the other calls; inactive = mostly above about 0.92. The list shows a part of the results.

Assay: chemical genetic growth profiling, strain panel (AID 1159580);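 note: tested at 20 µM; growth read once vehicle control cultures reached saturation at 30 °C; 1 = growth at the plate median or of vehicle wells; lower values mean less growth of the strain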
Settings: S. cerevisiae deletion strains, growth OD

Measured: normalized growth

COC(=O)c1cc(=O)c(O)c2c(O)c(O)ccc2c1
inactive: locus YAL021C, strain ccr4, hits give low values 1 | locus YAL026C, strain drs2, hits give low values 0.968 | locus YAL030W, strain snc1, hits give low values 0.991 | locus YBL061C, strain skt5, hits give low values 0.988 | locus YBR009C, strain hhf1, hits give low values 0.985 | locus YBR021W, strain FUR4, hits give low values 1.07 | locus YBR023C, strain chs3, hits give low values 0.995 | locus YBR171W, strain sec66, hits give low values 0.976 | locus YBR229C, strain ROT2, hits give low values 0.976 | locus YBR231C, strain swc5, hits give low values 0.976 | locus YBR279W, strain paf1, hits give low values 1 | locus YCL011C, strain gbp2, hits give low values 1 | locus YCL016C, strain dcc1, hits give low values 0.989 | locus YCL061C, strain MRC1, hits give low values 0.987 | locus YCL069W, strain vba3, hits give low values 1 | locus YCR088W, strain abp1, hits give low values 0.997 | locus YDL005C, strain med2, hits give low values 1.01 | locus YDL040C, strain nat1, hits give low values 0.986 | locus YDR001C, strain nth1, hits give low values 0.999 | locus YDR069C, strain doa4, hits give low values 0.955 | locus YDR159W, strain sac3, hits give low values 0.947 | locus YDR195W, strain ref2 0.934 | locus YDR297W, strain sur2, hits give low values 0.987 | locus YDR334W, strain swr1, hits give low values 0.983 | locus YDR335W, strain msn5, hits give low values 0.994 | locus YDR388W, hits give low values 0.954 | locus YDR392W, strain spt3, hits give low values 0.99 | locus YEL003W, strain gim4, hits give low values 0.996 | locus YEL037C, strain rad23, hits give low values 0.997 | locus YEL061C, strain CIN8 (second series), hits give low values 0.994 | locus YER015W, strain faa2, hits give low values 0.985 | locus YER016W, strain bim1, hits give low values 0.973 | locus YER110C, hits give low values 0.988 | locus YER111C, strain swi4, hits give low values 0.976 | locus YER155C, strain BEM2 (second series), hits give low values 0.977 | locus YFR010W, strain ubp6, hits give low values 0.958 | locus YGL167C, strain pmr1, hits give low values 0.98 | locus YGL173C, strain kem1, hits give low values 0.984 | locus YGL227W, strain vid30, hits give low values 0.988 | locus YGL240W, strain doc1, hits give low values 1.01 | locus YGL253W, strain hxk2, hits give low values 0.998 | locus YGR252W, strain gcn5, hits give low values 0.948 | locus YHR013C, strain ard1, hits give low values 1.04 | locus YHR027C, strain rpn1, hits give low values 0.991 | locus YHR094C, strain hxt1, hits give low values 0.968 | locus YHR142W, strain chs7, hits give low values 1.02 | locus YIR030C, strain dcg1, hits give low values 0.932 | locus YJL092W, strain hpr5, hits give low values 0.991 | locus YJL095W, strain BCK1 (second series), hits give low values 0.99 | locus YJL115W, strain asf1, hits give low values 0.99 | locus YJL129C, strain trk1, hits give low values 0.997 | locus YJL134W, strain LCB3, hits give low values 0.958 | locus YJL154C, strain vps35, hits give low values 1.02 | locus YJL164C, strain tpk1, hits give low values 0.995 | locus YJL166W, strain qcr8, hits give low values 0.999 | locus YJL187C, strain SWE1, hits give low values 0.992 | locus YKL160W, strain elf1, hits give low values 1.01 | locus YKR026C, strain gcn3, hits give low values 0.961 | locus YKR091W, strain srl3, hits give low values 0.994 | locus YLL001W, strain dnm1, hits give low values 0.99 | locus YLL026W, hits give low values 0.994 | locus YLL041C, strain sdh2, hits give low values 0.999 | locus YLR027C, strain aat2, hits give low values 0.996 | locus YLR102C, strain apc9, hits give low values 0.966 | locus YLR221C, strain rsa3, hits give low values 0.97 | locus YLR258W, strain gsy2, hits give low values 0.996 | locus YLR320W, strain mms22, hits give low values 0.984 | locus YLR342W, strain FKS1, hits give low values 0.978 | locus YLR357W, strain rsc2, hits give low values 0.925 | locus YLR370C, strain arc18, hits give low values 0.999 | locus YLR384C, strain iki3, hits give low values 0.995 | locus YML120C, strain ndi1, hits give low values 0.997 | locus YML124C, strain tub3, hits give low values 0.952 | locus YMR078C, strain ctf18, hits give low values 0.943 | locus YMR125W, strain sto1, hits give low values 0.989 | locus YMR129W, hits give low values 0.988 | locus YMR205C, strain PFK2, hits give low values 0.987 | locus YMR231W, strain pep5, hits give low values 0.995 | locus YNL071W, strain lat1, hits give low values 1.02 | locus YNL209W, strain ssb2, hits give low values 0.99 | locus YNL248C, strain rpa49, hits give low values 0.99 | locus YNL307C, strain MCK1, hits give low values 0.953 | locus YNL322C, strain KRE1 (second series), hits give low values 0.967 | locus YNR049C, strain mso1, hits give low values 0.998 | locus YOL012C, strain htz1 0.795 | locus YOR001W, strain rrp6, hits give low values 0.985 | locus YOR070C, strain gyp1, hits give low values 0.995 | locus YOR080W, strain dia2, hits give low values 0.983 | locus YOR083W, strain WHI5, hits give low values 1 | locus YOR106W, strain vam3, hits give low values 0.966 | locus YOR265W, strain rbl2, hits give low values 0.994 | locus YOR270C, strain vph1, hits give low values 1.04 | locus YOR290C, strain snf2, hits give low values 0.94 | locus YOR316C, strain cot1, hits give low values 0.952 | locus YPL051W, strain arl3, hits give low values 0.982 | locus YPL078C, strain atp4, hits give low values 1.02 | locus YPL106C, strain sse1, hits give low values 0.965 | locus YPL240C, strain hsp82, hits give low values 0.978 | locus YPL241C, strain CIN2, hits give low values 0.943 | locus YPR119W, strain clb2, hits give low values 0.94
active: locus YCL029C, strain bik1, hits give low values 0.713 | locus YDL035C, strain GPR1, hits give low values 0.512 | locus YDL074C, strain BRE1, hits give low values 0.743 | locus YDL101C, strain DUN1, hits give low values 0.778 | locus YDL185W, strain tfp1, hits give low values 0.631 | locus YDL192W, strain arf1, hits give low values 0.772 | locus YDR101C, strain arx1, hits give low values 0.842 | locus YDR137W, strain rgp1, hits give low values 0.821 | locus YDR150W, strain NUM1, hits give low values 0.852 | locus YDR162C, strain NBP2, hits give low values 0.275 | locus YDR318W, strain mcm21, hits give low values 0.856 | locus YDR502C, strain sam2, hits give low values 0.891 | locus YER155C, strain BEM2, hits give low values 0.922 | locus YER167W, strain BCK2, hits give low values 0.862 | locus YGL078C, strain dbp3, hits give low values 0.732 | locus YGL086W, strain mad1, hits give low values 0.71 | locus YGL248W, strain PDE1, hits give low values 0.73 | locus YGR078C, strain PAC10, hits give low values 0.713 | locus YGR135W, strain pre9, hits give low values 0.795 | locus YGR229C, strain SMI1, hits give low values 0.151 | locus YHR030C, strain SLT2, hits give low values 0.604 and 0.636 | locus YHR079C, strain IRE1 (second series), hits give low values 0.874 | locus YHR079C, strain IRE1, hits give low values 0.81 | locus YHR129C, strain ARP1, hits give low values 0.681 | locus YHR200W, strain rpn10, hits give low values 0.878 | locus YIL066C, strain RNR3, hits give low values 0.552 | locus YIL073C, strain SPO22, hits give low values 0.416 | locus YIL125W, strain kgd1, hits give low values 0.812 | locus YJL095W, strain BCK1, hits give low values 0.59 and 0.624 | locus YJL168C, strain set2, hits give low values 0.924 | locus YJL187C, strain SWE1 (second series), hits give low values 0.627 | locus YJR043C, strain POL32, hits give low values 0.709 | locus YJR066W, strain TOR1, hits give low values 0.556 | locus YKL009W, strain mrt4, hits give low values 0.773 | locus YKL068W, hits give low values 0.808 | locus YKL085W, strain MDH1 (second series), hits give low values 0.793 | locus YKL085W, strain MDH1, hits give low values 0.793 | locus YKL190W, strain CNB1, hits give low values 0.593 | locus YKR001C, strain vps1, hits give low values 0.764 | locus YLR039C, strain RIC1, hits give low values 0.354 | locus YLR058C, strain SHM2, hits give low values 0.696 | locus YLR113W, strain HOG1, hits give low values 0.795 | locus YLR262C, strain YPT6 (second series), hits give low values 0.847 | locus YLR268W, strain sec22, hits give low values 0.707 | locus YLR342W, strain FKS1 (second series), hits give low values 0.569 | locus YLR371W, strain rom2, hits give low values 0.781 | locus YLR418C, strain cdc73, hits give low values 0.629 | locus YML016C, strain PPZ1, hits give low values 0.771 | locus YML032C, strain rad52, hits give low values 0.73 | locus YMR058W, strain fet3, hits give low values 0.89 | locus YMR223W, strain ubp8, hits give low values 0.818 | locus YMR263W, strain SAP30, hits give low values 0.882 | locus YMR307W, strain GAS1, hits give low values 0.477 | locus YNL067W, strain RPL9B, hits give low values 0.745 | locus YNL153C, strain GIM3, hits give low values 0.841 | locus YNL183C, strain NPR1, hits give low values 0.643 | locus YNL233W, strain BNI4, hits give low values 0.678 | locus YNL250W, strain rad50, hits give low values 0.62 | locus YNL271C, strain bni1, hits give low values 0.731 | locus YNL298W, strain CLA4, hits give low values 0.725 | locus YNL322C, strain KRE1, hits give low values 0.638 | locus YNR052C, strain pop2, hits give low values 0.7 | locus YOL006C, strain TOP1, hits give low values 0.326 | locus YOL147C, strain pex11, hits give low values 0.91 | locus YOR061W, strain CKA2, hits give low values 0.664 | locus YOR069W, strain VPS5, hits give low values 0.796 | locus YOR136W, strain idh2, hits give low values 0.869 | locus YOR144C, strain elg1, hits give low values 0.822 | locus YOR184W, strain ser1, hits give low values 0.801 | locus YOR231W, strain MKK1, hits give low values 0.672 | locus YPL256C, strain CLN2, hits give low values 0.787 | locus YPR141C, strain kar3, hits give low values 0.777 | locus YPR163C, strain tif3, hits give low values 0.832 | locus YPR167C, strain met16, hits give low values 0.802 | strain wtn01, hits give low values 0.785
